In the supplement of paper PMC6555819:

Key:
Assay in all cases: PBM binding z-score (relative to random genomic background probes); higher = stronger binding; sequences stand for … in GC…GCGATTGACAGCGTAGAATGAAGG
[1] = tested on: RARb homodimer (NR concentration 270 nM)
Summary of the method: (§1)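 On custom Agilent 4×180K arrays, double-stranded probes with 34-nt variable regions carried direct-repeat seeds, single-nucleotide variants, half-site ablations or random human genomic background. Ligand-free nuclear receptor dimers were applied for 1 h, and binding was read with antibodies against each partner (one per run). Binding z-scores come from regression-normalized fluorescence, with the random background probes as reference.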

[2] = tested on: RARg homodimer (NR concentration 270 nM)
Summary of the method: as §1

[3] = tested on: RXRa DBDmut IVT, anti-RXR (DBD mutation: RXRa K156A/R161A, NR concentration 90 nM)
Summary of the method: as §1

[4] = tested on: THRa:RXRa (NR concentration 90 nM, RXRa partner concentration 90 nM)
Summary of the method: as §1

[5] = tested on: THRa homodimer (NR concentration 90 nM)
Summary of the method: as §1

[6] = tested on: VDR homodimer (NR concentration 270 nM)
Summary of the method: as §1

[7] = tested on: RXRa homodimer (NR concentration 180 nM)
Summary of the method: as §1

[8] = tested on: VDR:RXRa (NR concentration 270 nM, RXRa partner concentration 90 nM)
Summary of the method: as §1

Sequence	PBM binding z-score [1]	PBM binding z-score [2]	PBM binding z-score [3]	PBM binding z-score [4]	PBM binding z-score [5]	PBM binding z-score [6]	PBM binding z-score [7]	PBM binding z-score [8]
CAAACCAGGTCACGAAAGGTCAAAGTCGAATGAC	5.97	9.05	2.9	5.23	3.86	4.47	–	–
CCTTACGGGTCCCTGACAGGTTATAGCATTTGGA	0.357	0.233	-0.553	0.389	-0.0756	0.0432	0.295	–
ACTCGGAGGACAAAGGTCACAGCTACGCCAGTGA	5.26	6.99	1.55	4.23	1.62	2.46	–	–
CAAACTAGGTCACAGGGGTCAAAGTCCGTGCGTA	5.94	7.58	3.6	–	3	7.07	8.57	8.24
TCTCGGAGGACACGAAGGTCAGCGCTTTCCAGAG	3.93	4.24	0.82	3.23	1.21	1.46	2.38	–
CCTAGCAGGCCAGGTTCACTCAAGCATTTCGCTT	0.543	0.106	2.28	0.5	0.0438	3.42	0.844	–
GCTCGGAGGACAAGGTCAGGGCTTTGTCCGTAGA	3.31	4.39	0.229	3.22	1.75	0.358	3.18	–
TGTCAAAGTTCTAAGGTAACGTAAGTATCCACAC	0.168	0.585	-0.0657	2.88	2.43	-0.114	–	0.479
ATACCAAGGTCATCGTGAGGTCGTTGATACTAAC	4.72	6.27	3.76	–	3.91	5.41	6.49	–
CGAACTAGGTCATCGAGGACAGTGAATACATTGA	3.3	5.19	2.23	4.11	2.51	2.73	3.01	–
CGTCCAAGGTCACAGGAGGTCAGTGAAGACAGAT	5.53	8.33	3.73	5.28	3.66	4.32	–	–
TCTCGGAGGTCACGAAGGTCAGAGCTTTCCAGAG	5.66	8.12	3.05	4.64	2.29	5.14	–	–
TAGCCAAGGTCATTCAGGGGCCAGTATAGAAAGC	4.08	6.27	4.05	4.08	1.75	3.99	5.47	–
CGTCCAAGGTCAATGCGAGGTCAGTGAAAGCATT	5.27	6.95	3.59	–	4.23	4.73	6.15	6.22
AGTCAAAGGTCACTAGGTAACGTAAGATTCAGCT	5.03	8.53	2.94	3.99	0.996	2.14	–	–
